For 68 compounds, INHIBITION results are on record in ChEMBL document CHEMBL4513216, “Probing the Open Global Health Chemical Diversity Library for Multistage-Active Starting Points for Next-Generation Antimalarials” (ACS Infect Dis, 2020).

Structures are written as SMILES. Screen size: about 68,000 compounds; about 2,700 (4%) showed an effect of 50% or more. What follows is part of a selection rich in strong results, with near analogues and random picks from the rest.

The subject of this assay is Plasmodium berghei. In words: Screen against P. berghei liver stage (PbLuc), transformed with Luciferase, at 2uM. It is filed as functional, HepG2. The following applies: tested at 2 uM.
`COc1cc(CNCc2ccnc(N3CCCC3)c2)cc(OC)c1`: the INHIBITION worked out at -2.71%.

In the case of `O=C(c1cccnc1)N1CCC2(CCN(C(=O)c3ccco3)CC2)C1`, the INHIBITION was 14.52%.

For the compound `Cc1ccc2c(c1)C(=O)NCC1(CCN(C(=O)c3sccc3C)CC1)O2`, the INHIBITION is listed as 46.15%.

On to `CN(CCc1cn[nH]c1)C(=O)C1CC(=O)N(Cc2ccccn2)C1` (stereo not drawn), for which the INHIBITION is on record as 48.93%.

Consider `CCC(=O)N1CCN(c2nc(C)nc3c(C)nn(C)c23)CC1`, for which the INHIBITION stood at 13.72%.

For `Cc1ncc2c(n1)CN(CC(=O)Nc1ccncc1)CC2`, the INHIBITION is on record as -63.75%.

Regarding `O=C(c1ccno1)N1CCO[C@]2(CCC[C@@H]2COCc2ccncc2)C1`, the INHIBITION came out at 64.99%.

In the case of `COc1ccccc1OC1(C(=O)O)CCN(c2nc(C)cnc2C)CC1`, the INHIBITION is 33.9%.

Regarding `CCN(CC)CCCC(C)NC(=O)c1ccccc1-n1cccn1` (stereo not drawn), the INHIBITION is listed as 19.33%.

Regarding `Cc1nc(C)n(CC2CCCCN2CC(=O)Nc2nnc(C)s2)n1` (stereo not drawn), the INHIBITION came to 19.97%.

Consider `CSc1ccc(CN2C[C@@H]3CC[C@@](O)(c4ccc(C)cn4)[C@@H]3C2)cc1`, for which the INHIBITION came to 61.3%.

`Cn1ccc(CN2CCC(CC(=O)NC3CCCC3)CC2)cc1=O`: the INHIBITION was -17.37%.

Take `O=c1cc(-c2cccnc2)nc(-c2ccc(CN3CC[C@H](O)C3)cc2)[nH]1`: the INHIBITION is 39.51%.

Consider `Cc1ccc(-c2cnc(CCC(=O)NCCN3CCOCC3)o2)cc1C`, for which the INHIBITION was found to be 59.03%.

Turning to `CN(Cc1ccc(Cl)s1)C(=O)c1cccc(OCC(N)=O)c1`, the INHIBITION stood at 26.14%.

For the compound `O=C(CCCn1cncn1)N1CCCC1c1nc(-c2ccccc2)no1` (stereo not drawn), the INHIBITION was 48.21%.

For `COCCC(=O)N1CCC2(COCc3cnc(-c4cccnc4)nc32)C1` (stereo not drawn), the INHIBITION is given as -20.41%.

Regarding `O=C(c1cscn1)N1CCCC2(CCN2Cc2cccc(F)c2)C1` (stereo not drawn), the INHIBITION is recorded as 37.33%.

On to `Cc1ccc(OCC2CCCN(C(=O)Cn3ccccc3=O)C2)cc1` (stereo not drawn), for which the INHIBITION is reported as 45.14%.

Consider `OC1(Cn2ccc3ncccc32)CCN(Cc2ccccn2)CC1`, for which the INHIBITION was 7.86%.

As to `O=c1c2ccccc2ncn1Cc1cc(C2CC2)[nH]n1`, the INHIBITION worked out at 34.98%.

Turning to `Cc1noc(-c2ccc(N3CCCC(C(N)=O)C3)nc2)n1` (stereo not drawn), the INHIBITION is 22.86%.

In the case of `CCC1(c2ccc(NS(=O)(=O)N(C)C)cc2)CCC(=O)NC1=O` (stereo not drawn), the INHIBITION was -11.81%.

With `CCn1cc(NC(=O)C2CCN(Cc3nc(C)c(C)s3)CC2)cn1`, the INHIBITION is on record as -3.36%.

In the case of `O=C(CN1CCC2(CCCN(CCO)C2=O)C1)NCCc1ccccc1` (stereo not drawn), the INHIBITION is -27.89%.

For the compound `CCOCC(=O)N1Cc2nccn2CC(CN(C)C)C1` (stereo not drawn), the INHIBITION was found to be -8.84%.

On to `C[C@H]1C[C@H]2CN(S(=O)(=O)c3ccc(F)cc3)CC[C@@H]2O1`, for which the INHIBITION is given as -21.77%.

As for `Cc1cn2nc(N3CCCC3C(=O)N3CCN(C)CC3)sc2n1` (stereo not drawn), the INHIBITION is 7.67%.

Turning to `CCC(=O)Nc1ccc(F)c(S(=O)(=O)NC(C)(C)C)c1`, the INHIBITION is listed as 57.75%.

Turning to `CC(C)c1nnc2n1CCN(Cc1ncc(-c3ccccc3)o1)C2`, the INHIBITION was -58.75%.

In the case of `CC(C)N(C)Cc1cn2c(n1)CN(C(=O)Cc1ccccc1)CC2`, the INHIBITION is listed as -47.56%.

Regarding `Cc1ccncc1CN1CCOCC1c1[nH]ncc1C` (stereo not drawn), the INHIBITION was 5.01%.

For `CC(O)(CNC(=O)NCc1cccc(-n2cncn2)c1)c1ccco1` (stereo not drawn), the INHIBITION was -33.81%.

Take `Cn1c(N)nnc1SCc1cc(Br)ccc1Cl`: the INHIBITION was found to be 55.36%.

Turning to `Cc1cnc(N2CCC3(CCN(CC4CCCC4)C3=O)CC2)nc1`, the INHIBITION is given as 45.28%.

Take `Cc1cc(CN2CCC(c3cc(Cc4ccccc4)n[nH]3)CC2)[nH]n1`: the INHIBITION was found to be -3.32%.

In the case of `CCn1cc(S(=O)(=O)N2CCC3(CCCN(CC4CCC4)C3=O)C2)cn1` (stereo not drawn), the INHIBITION is reported as 13.58%.

On to `Cc1cc(C(C)(O)CNC(=O)C2(C)CCCC2)c(C)o1` (stereo not drawn), for which the INHIBITION came out at 65.92%.

As for `Cc1ccc(-c2nc(C(=O)NCC3CCOC3)cs2)cc1` (stereo not drawn), the INHIBITION was found to be 49.9%.

In the case of `Cc1cc(CNc2ccc3nc(C4CC4)sc3c2)no1`, the INHIBITION is on record as 53.63%.

As for `Cc1cccc2[nH]cc(CC(=O)N3CCC(Nc4cccnn4)CC3)c12`, the INHIBITION is listed as 64.16%.

For `Cc1csc(NC(=O)c2cnc(C3CCCN3)cn2)n1` (stereo not drawn), the INHIBITION is 14.47%.

As for `CC(C)c1ccc(OCCC(=O)N2CCC(C(N)=O)CC2)cc1`, the INHIBITION was 3.33%.

With `CC(C)c1ccc(OCCC(=O)N2CCC(CC(N)=O)CC2)cc1`, the INHIBITION is listed as 31.19%.

On to `OC1(Cn2ccc3ncccc32)CCN(Cc2cccnc2)CC1`, for which the INHIBITION came out at 53.24%.

On to `Cc1nn(C)c(Cl)c1C1CCCN1C(=O)c1cc[nH]n1` (stereo not drawn), for which the INHIBITION was determined as 47.57%.

Consider `O=C(c1cnc(-c2cccs2)s1)N1CCCC(n2ccnc2)C1` (stereo not drawn), for which the INHIBITION is listed as 64.16%.

Take `Cc1c(C(=O)N2CCC2(C)C)nnn1-c1cccc2cccnc12`: the INHIBITION is recorded as 9.78%.

As for `CCOC(=O)N1CCC(NC(=O)c2cccc(C3CCCNC3)c2)CC1` (stereo not drawn), the INHIBITION is listed as 35.15%.

As for `Cn1ccnc1C(=O)N1CCOC(Cc2ccccc2Cl)C1` (stereo not drawn), the INHIBITION amounted to 61.99%.

With `CCCc1nnc(NCc2ccc(OC)c(C#N)c2)o1`, the INHIBITION is on record as 48.21%.

`CS(=O)(=O)Cc1ccc(Cl)cc1NCc1ccccc1F`: the INHIBITION stood at 0.13%.

Take `CCN1CC(C(=O)NCc2ccccc2-n2cccn2)CC1=O` (stereo not drawn): the INHIBITION was found to be 24.91%.

Consider `O=C(NCc1ccc(Br)c(F)c1)Nc1cn[nH]c1`, for which the INHIBITION stood at 2.31%.

Turning to `CCc1nccn1CC(=O)N1C[C@@H]2CC[C@H]1CN(c1ncccn1)C2`, the INHIBITION is listed as -54.76%.

Turning to `Cc1nn2cccnc2c1C(=O)N1CCCC(n2ccnc2C)C1` (stereo not drawn), the INHIBITION came out at 56.02%.

As for `CN(Cc1cccnc1)C1CCCN(Cc2noc(C3CC3)n2)C1` (stereo not drawn), the INHIBITION was found to be 42.12%.

In the case of `CCc1cccc(NS(=O)(=O)c2cc(C)c(C(=O)O)s2)c1`, the INHIBITION was determined as 58.69%.

As to `Cc1cc(C)c(CNC(=O)NCC2Cc3ccccc32)c(=O)[nH]1` (stereo not drawn), the INHIBITION is listed as 45.16%.

Regarding `Cn1nc(Br)c2c(NCCNc3ncccn3)ncnc21`, the INHIBITION is given as 33.11%.

Consider `CS(=O)(=O)N1C[C@H]2CC[C@@H](C1)N(C(=O)CCc1n[nH]c3c1CCCC3)C2`, for which the INHIBITION is -4.58%.

In the case of `O=C(NCC(F)F)c1cc(-c2ccccc2)nc2ncnn12`, the INHIBITION is on record as 5.88%.

Regarding `CC(=O)N1CCCN(C(=O)NCc2cc[nH]n2)CC1`, the INHIBITION is -27.69%.

Regarding `O=C(c1cccnc1O)N(Cc1cccs1)CC1CCCO1` (stereo not drawn), the INHIBITION came to 64.9%.

For the compound `COc1ccc2[nH]c3c(c2c1)CN(c1cc(NCCO)nc(N)n1)CC3`, the INHIBITION came out at 13.24%.

With `COc1ccc(-c2ccc(C(=O)NS(C)(=O)=O)c(F)c2)c(F)c1`, the INHIBITION is -27.53%.

In the case of `CCOCC1CN(c2ncc(F)cn2)Cc2cn(CC)nc21` (stereo not drawn), the INHIBITION is reported as -10.78%.

Take `CN(CCc1ccncc1)CCc1nccs1`: the INHIBITION came to 78.24%.
